Screening results from PubChem.
Many of the other results were omitted from the sample, so hits are more common in it than they were.
Pf Dd2 growth: blocks in vitro growth of P. falciparum Dd2 | P. falciparum Dd2 growth, SYBR Green, 72 h | Potency, µM (titrated, usually from 28.9 µM), for inactives: at the top dose activity, negative = inhibition, hits mostly inhibitors | 4.3% of 120,000 active; active = well fitted inhibition curve with a large enough effect;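 note: plate controls were DMSO vehicle for no effect and reference drug for full effect; nearly all actives have a fitted effect of over 65% in size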
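Infected erythrocytes (Dd2, 0.3% parasitemia, 2.5% hematocrit final) are added to compound in RPMI-1640/Albumax II medium, grown 72 h at 37C in low oxygen, then lysed with saponin/Triton-X containing SYBR Green and read by fluorescence.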
* hit, by the source's call; i = inactive; [ ] = remark or other dose. Potency is the fitted concentration of half-maximal effect.

SMILES | Pf Dd2 growth
O=C(NCCc1ccc(Cl)cc1)c1ccc(Nc2nc3ccccc3n3nnnc23)cc1 | -26.6%
COc1ccc(C(=O)NC2CCN(c3cnn(C)c(=O)c3)CC2)cc1OC | 13.8%
O=c1c2ccccc2cnn1Cc1nc(C2CCOC2)no1 (stereo not drawn) | 8.3%
CC(=O)NCCNC(=O)C[C@@H]1CCNC[C@@H]1Cc1cc(-c2ccccc2)on1 | 14.7%[44.1 µM]
Cc1ccc(C(=O)N2[C@@H]3CC[C@H]2CC(NC(=O)c2ccncc2)C3)s1 (stereo partly drawn) | -4.6%
Cc1ccc(C)c(C(=O)N[C@@H]2CN(c3ccncn3)C[C@H]2CO)c1 | 15.5%
COc1nc2c(cc1CNC(=O)CCc1ccccn1)C(=O)N(C1CCCC1)C2 | -2.5%
COCCCNc1nc(-c2c(C)noc2C)cc2cc(CN(C)C)oc12 | i
COc1ccc(CNC(=O)N2CC[C@@](O)(C3CCC3)[C@H](C)C2)cc1 | -11.4%
O=C(NCc1cccnc1)c1nn(-c2ccc(Cl)cc2)nc1CO | 3.5%
COc1ccc(-c2nc3c(c(=O)[nH]2)CCN(C(=O)c2ccccc2)C3)cc1 | i
CCC1=C(C(=O)OC)C(c2cccc(OC)c2OC)N2C(CC(=O)NC3CC3)=CSC2=N1 (stereo not drawn) | i
O=C(c1nc(-c2ccsc2)c2ccccn12)N1CCOCC1 | -21.5%[44.1 µM]
Cc1ccc(-n2nc(C)c([C@@H]3C=C[C@@H](NCc4ccc(F)cc4)C3)c2C)cc1Cl | 3.55µM*
COc1ccc(C(=O)NCC2CCOC2)cc1OC1CCN(C(C)C)CC1 (stereo not drawn) | -14.5%
CCOC(=O)c1ccc(NC(=O)c2cn(-c3ccccc3)nc2-c2ccc(C)cc2)cc1 | 4.4%
CC(C)C[C@@H]1N[C@H](C(=O)NCc2ccccc2)Cc2cn(Cc3cccnc3)c3cccc1c23 | -6.6%
Cc1cccc(C(=O)N2C(C(=O)NCC3CCCO3)COC23CCC(C)CC3)c1 (stereo not drawn) | -5.8%
Cc1cccc(C)c1Nc1c(-c2ccc(N3CCOCC3)cc2)nc2ncccn12 | -5.9%
Cc1ccc(C2Cn3nnc(-c4nc(-c5cccc(F)c5)no4)c3CO2)c(C)c1 (stereo not drawn) | 0.0%
O=S(=O)(c1ccc(Cl)cc1Cl)n1ccnc1 | 5.9%
Cc1cccc(NC(=O)CSc2nnc(N)s2)c1 | i
Cc1ncoc1C(=O)N1CCC(N2CC(OCC3CC3)C23CCOCC3)CC1 (stereo not drawn) | -7.0%
CCOc1ccccc1CN1C[C@@H](CO)[C@H](NC(=O)COC)C1 | i
CCc1nc2c(c(-c3ccc(Cl)cc3)n1)CN([S+](C)(=O)[O-])CC2 | -19.0%[44.1 µM]
SMILES | Pf Dd2 growth
Cc1ccc(-c2cc3c(=O)n(CCNC(=O)Cc4c[nH]c5ccccc45)ccn3n2)c(C)c1 | 10µM*
CCCNC(=O)CC(c1ccc(OC)c(OC)c1)c1c[nH]c2c(CC)cccc12 (stereo not drawn) | -11.4%
O=C1NC2(CCN(C(=O)c3ccccc3)C2)OCc2ccccc21 (stereo not drawn) | i
CCC(Sc1nnc2c3ccccc3n(C)c2n1)C(=O)Nc1nnc(C(C)C)s1 (stereo not drawn) | -16.9%
FC(F)(F)c1ccc2nc([C@H]3CCN(CC4CC4)C3)[nH]c2c1 | 12.6µM*
COc1cc(Cl)c(C)cc1NC(=O)Cn1cc(S(=O)(=O)N2CCN(c3ccccc3F)CC2)c2ccccc2c1=O | 11.2µM*
c1ccc(-c2nc(NCc3cc4n(n3)CCCNC4)c3ccccc3n2)cc1 | 7.94µM*
COc1ccccc1CN1CCCc2nc(C)nc(-c3ccc(O)cc3)c2C1 | -16.1%
Cc1ccccc1-c1nccc2c(=O)cc(N(C)C3CCOCC3)oc12 | i
Cc1nc2c(c(C)c1CCC(=O)NCc1ccc(Cl)cc1)c(=O)n(C)c(=O)n2C | 14.1%
C=CCNC(=O)[C@@H]1Cc2cn(CC=C)c3cccc(c23)[C@H](CC(C)C)N1 | 14.1µM*
COC(=O)c1c(-c2ccc(Cl)cc2)noc1N1CCN(c2ccc(C)cc2C)CC1 | 8.91µM*
Cc1ccc(C(=O)N2CCC(CC(=O)NCc3ccccc3)C2)cc1C (stereo not drawn) | 14.3%
COc1ccccc1NC(=O)CN1CCC(O)(c2ccc(C)cn2)CC1 | -8.1%
COc1ccc(NC(=O)c2ccc3c(c2)N(Cc2cccc(Cl)c2)C(=O)c2ccccc2S3(=O)=O)cc1Cl | 7.94µM*
CC1CN(C(=O)N2CCC(C(=O)NCCC3=CCCCC3)CC2)c2cc(Cl)ccc2O1 (stereo not drawn) | 211.7%[5.79 µM]
C=CCn1cc2c3c(cccc31)[C@H](CC(C)C)N[C@H](C(=O)NCCN(C)C)C2 | -3.1%[44.1 µM]
Cc1ccc(C(=O)n2nc(-c3ccco3)nc2NCc2cccs2)cc1 | 48.7%
Cc1ccc(C)c(N2CCN(c3nc4ccc(C)cc4nc3-n3nc(C)cc3C)CC2)c1 | 7.5%
CCOC(=O)c1c(C)oc2nc(C)nc(NCC3CCN(Cc4ccc(Cl)cc4)CC3)c12 | 12.6µM*
O=C(NCC1(COc2cccnc2)C[C@@H](O)[C@@H](O)C1)c1nc2ccccc2[nH]1 (stereo partly drawn) | i
CCOc1ccc(C2CC(=O)Nc3c2c(=O)[nH]c2ncnn32)cc1 (stereo not drawn) | 18.2%
CCOc1ccc(-n2cc(-c3ccccc3)c3c(NCc4ccc(F)cc4)ncnc32)cc1 | -12.0%
Clc1cc(Cl)cc(NC2CNC2)c1 | 22.4µM*
Cc1ccc(CCNC(=O)c2ccc3c(c2)nc2n3CCCCC2)cc1 | -3.6%
SMILES | Pf Dd2 growth
COc1cccc(N2CC(NC(=O)c3ccco3)CC2=O)c1 (stereo not drawn) | 30.1%
COc1ccccc1Cn1c(CNS(=O)(=O)c2ccc(C(C)C)cc2)nc2cccnc21 | i
CSCCCN1C(=O)CC[C@H]2CN(C(=O)c3cccnc3)CC[C@H]21 | -12.3%
CCOC(=O)c1ccc(Nc2cc(-c3ccccc3)nc(C)n2)cc1 | -24.4%
Cc1ccc(-c2nnc(Nc3ccc(O)cc3)c3ccccc23)cc1S(=O)(=O)N1CCOCC1 | 8.91µM*
CCN1CCCC2(Cc3ccccc3CN(C(=O)c3ccccc3)C2)C1 (stereo not drawn) | 10µM*
CC(Oc1ccccc1)C(=O)N1CCN(c2cc(C(F)(F)F)ncn2)CC1 (stereo not drawn) | i
O=C(c1cccnc1)N1CCC(OC2CCN(Cc3ccccc3)CC2)CC1 | -15.9%
O=C(NCCc1ccc(F)cc1)C1CN(c2ccccc2)C(=O)N1 (stereo not drawn) | i
Cc1ccc(N(CC(O)Cn2c3ccccc3c3ccccc32)S(=O)(=O)c2ccc(F)cc2)cc1 (stereo not drawn) | 12.6µM*
CCNC(=O)c1cccnc1OC1CCN(C(=O)c2ccc(OC)cc2)C1 (stereo not drawn) | -23.0%
Cc1ccc(C2Cn3nnc(C(=O)N4CCC(C(=O)NCC5CCCCC5)CC4)c3CO2)cc1 (stereo not drawn) | 24.5%
COc1ccc(C(=O)N2CCC3(C2)C(=O)N(Cc2ccccc2)c2ccccc23)cc1 (stereo not drawn) | i
O=C(NC1CC1)c1nc(-c2cccnc2)c2ccccn12 | -8.8%[44.1 µM]
N#Cc1ccc(CN2CC3(C2)NC(=O)c2ccccc2O3)cc1 | i
CC(C)c1ccc(NC(=O)C(Cc2ccccc2)n2cccc2)cc1 (stereo not drawn) | i
